This passage reports growth results from PubChem BioAssay (NCI).

The structures appear in SMILES notation. This is part of a sample that, as a whole, favours compounds with a hit. Of some 83,000 tested, about 20% had one in any assay.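 Values shown are percent growth following 48 h exposure of cells in 96-well plates to a single concentration of compound; below 10 was considered active.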 A number with no mark means an inactive call. The source made the active and inactive calls.

The test concerns MDA-MB-468 breast. The experiment in a line: NCI-60 one-dose screen, 48 h (100 = growth as untreated, 0 = no growth, -100 = all killed). Particulars: 10 µM. As to the method:
Growth inhibition of the MDA-MB-468 human Breast tumor cell line is measured as a screen for anti-cancer activity. Cells are grown in 96 well plates and exposed to the test compound for 48 hours. Compounds are tested at a single concentration, which is 10^-5 M for most compounds. The reported endpoint is percent growth (GI% or GIPRCNT), where numbers from 0 - 100% represent growth inhibition, and numbers from -100% - 0 represent cell death. For example, a value of 40 represents 60% growth inhibition. A value of 0 means no net growth occurred over the course of the experiment. A value of -40 indicates 40% of cells at the beginning of the experiment died by the end of the experiment. A value of -100 means all cells are dead at the end of the experiment.
NCI-60 Human Tumor Cell Lines Screen was performed using the standard one-dose NCI protocol, which is described in more detail at https://dtp.cancer.gov/discovery_development/nci-60/default.htm.
Compounds with GIPRCNT values below 10 were considered active. Activity score was based on GIPRCNT using the following formula: […]
Score is 0 for GIPRCNT values of 100 or above, 50 for GIPRCNT values of 0, and 100 for GIPRCNT values of -100.
For `CO[C@H]1CSS[C@@H]1Cn1nc(-c2ccc(Oc3ccccc3)cc2)c2c(N)ncnc21`, the growth is -21.2% (active).
To `COC[C@@H](CC(C)C)N=C1NC(=O)/C(=C/c2ccc3ncsc3c2)N1` belongs -17.8% (active).
For the compound `CN1CCc2c(sc3ncnc(N/N=C/c4ccc5ccccc5c4)c23)C1`, the growth was 42%.
As to `O=C(CSc1nnc(-c2c[nH]c3ccccc23)n1-c1ccccc1)c1ccc(Cl)cc1`, the growth was 46.4%.
With `O=C(N/C(=C1/OCCN1Cc1ccccc1)[P+](c1ccccc1)(c1ccccc1)c1ccccc1)c1ccccc1`, the growth is -30% (active).
As for `COc1ccc(-c2cc(C(=O)N=Nc3c(O)[nH]c4ccc(F)cc34)c3ccccc3n2)cc1`, the growth is 44.2%.
On to `N#Cc1c(NC(=O)c2ccc(C(O)(C(F)(F)F)C(F)(F)F)cc2)sc2c1CCC(=O)C2`, for which the growth is -90% (active).
Consider `Cc1ccc(CSc2nc(Cl)c(C#N)c(-c3ccc(F)cc3)n2)cc1`, for which the growth is 80.3%.
For the compound `COc1cccc(C(N)=Nc2ccc(OCCCCCCn3cncn3)cc2)c1`, the growth was 17.5%.
To `CN1CCN(c2ccc(Nc3nc(NCCCNC(=O)c4ccccc4)c4sccc4n3)cc2)CC1` belongs 68.4%.
Turning to `CC(=O)Nc1ccc(-c2cn(-c3cccc(C(=O)Nc4ccc(F)c(C(F)(F)F)c4)c3)nn2)cn1`, the growth is 42.8%.
As for `O=C(Nc1ccc(Cl)c(C(F)(F)F)c1)c1cncc(C#Cc2cnc3ccc(N4CCOCC4)nn23)c1`, the growth was -30.8% (active).
Next, `O=C(CS(=O)(=O)c1oc(-c2ccc(Cl)cc2)nc1S(=O)(=O)c1ccccc1)N1CCCC1`: -90.5% (active); `Clc1ccc(/C=N/Nc2ncnc3sc4c(c23)CCN(Cc2ccccc2)C4)cc1`: -62.4% (active).
Next, `NS(=O)(=O)c1ccc(NC(=O)CSc2ccc(-c3ccc(Cl)cc3)nn2)c(Br)c1`: -3.52% (active).
Take `CC1=C2C(=C[C@@](C)(COCOCCCl)[C@@H]2O)C(=O)[C@](C)(O)C12CC2`: the growth is -89.9% (active).
Consider `CN1CCN(c2ccc(C(=O)/C=C/c3cc(Br)ccc3F)cc2)CC1`, for which the growth was -13.3% (active).
`O=C(Nc1ccc(F)c(Cl)c1)c1cc(-c2ccc(F)cc2F)ccc1O`: the growth was -44.4% (active).
To `O=C(c1ccc(Cl)cc1)C1[C@H](c2ccc(Br)cc2)[C@@H](c2ccccc2)NC12C(=O)Nc1ccc(Br)cc12` (stereo not given in full) belongs -98.9% (active); to `O=C(Cc1ccc2c(c1)CN(C1CCC(=O)NC1=O)C2=O)NCc1cccc2ccccc12` (stereo not given), -69.2% (active).
To `Cc1cc(C)nc(/N=C(\N)Nc2ccc(S(=O)(=O)Nc3nc(C)cc(C)n3)cc2)n1` belongs 106%; to `COc1ccc2[nH]c(=O)c(CSc3nccc(-c4ccc(Cl)cc4)n3)cc2c1`, -28.5% (active).
To `O=C1NC(=NC2CCCCCC2)N/C1=C\c1ccc2ncoc2c1` belongs -3.48% (active).
With `Cc1cccc2cc(-c3cc(-c4ccccc4)nc(=O)[nH]3)c(Cl)nc12`, the growth is 83.6%.
Next, `COc1ccc2[nH]cc(/C=N/Nc3cccc(Cl)n3)c2c1`: -13.2% (active); `O=c1[nH]c2ccccc2cc1CSc1ccc(Nc2nccc(-c3ccc(Cl)cc3)n2)cc1`: -67.5% (active).
`COc1ccc2nc(Nc3cccc(NC(=O)c4ccc(CN5CCN(C)CC5)c(C(F)(F)F)c4)c3)ccc2c1`: the growth was -97.1% (active).
On to `Cc1ccc(/C=C/C(=O)c2ccc(NC(=O)CSc3nnc(-c4c[nH]c5ccccc45)n3-c3ccccc3)cc2)cc1`, for which the growth was 85.7%.
For the compound `COC1=C[C@]23CCC(=O)N2CCc2cc4c(cc2[C@@H]3[C@@H]1OC(=O)CCCC(C)C)OCO4`, the growth was 6.02% (active).
Regarding `CC(=O)Nc1ccc(-n2cnc3cc(-c4ccc(O)cc4)ccc32)cc1C`, the growth was -7.11% (active).
Next, `N#Cc1ccc(-c2nn(-c3ccc(C(=O)O)cc3)cc2CNc2cccc(Br)c2)cc1`: 66%; `O=c1cc(-c2ccccc2)oc2cc(OCCCCNCc3ccccc3)cc(O)c12`: -28.2% (active); `Nc1nc2c(F)c(F)c(F)c(F)c2s1`: 97.9%.
Next, `Cc1noc2c(Cc3ccc([N+](=O)[O-])cc3)nn(CC(=O)N/N=C/c3ccc(Cl)cc3)c(=O)c12`: 5.37% (active); `CC(=C(c1ccc(OCCCN(C)C)cc1)c1ccc(OCCCN(C)C)cc1)c1ccccc1`: -93.9% (active); `NS(=O)(=O)c1ccc(N=Nc2c(O)n(CC(=O)Nc3ccccc3Br)c3ccccc23)cc1`: 35.8%.
Next, `O=C(Nc1nc2ccc([N+](=O)[O-])cc2s1)Nc1cc(Cl)ccc1I`: -43.5% (active); `CC1=N/C(=C\c2ccc(N(C)C)cc2)C(=O)N1CCc1ccc(S(N)(=O)=O)cc1`: 110%.
In the case of `C=C1CC[C@H](C(=C)C)[C@H]2C=C(C)C(=O)C3=C(C(=O)[C@@](C)(O)C3)[C@H]12`, the growth was -69.5% (active).
For the compound `CO[C@@H]1CSSC1Cn1nc(-c2ccc(Oc3ccccc3)cc2)c2c(N)ncnc21` (stereo not given in full), the growth is -12.9% (active).
